From PubChem BioAssay (NCATS)
Inconclusive results are not listed. Activity calls are given as the source filed them. The call rests on the fitted dose curve; in most records, active means well fitted curve in the direction sought with a large enough effect; inconclusive means small, poorly fitted or top-dose-only effect, or another doubt; inactive means no such curve, though single readings can be large; an effect the other way counts as inactive or inconclusive.

How the values were obtained:
[1] = OV-SAHO Cancer Cell Toxicity qHTS against the NCATS CANVASS Library (AID 1347348); conditions: OV-SAHO viability, CellTiter-Glo luminescence, 72 h; series mostly up to 38.3 µM; further: nearly all actives have a fitted effect of over 55% in size
Procedure, shortened: (§1)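 In this cytotoxicity screen, 1000 cells per well rested 4 hours, then received compound (11 concentrations) for a 72-hour incubation; an ATP-dependent luminescent signal (CellTiter-Glo) was the endpoint.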

[2] = SW1088 Cancer Cell Toxicity qHTS against the NCATS CANVASS Library (AID 1347350); conditions: SW1088 viability, CellTiter-Glo luminescence, 72 h; at 38.3 µM (top of the series); further: nearly all actives have a fitted effect of over 75% in size
Procedure, shortened: as §1

[3] = U-118MG Cancer Cell Toxicity qHTS against the NCATS CANVASS Library (AID 1347351); conditions: U-118MG viability, CellTiter-Glo luminescence, 72 h; series mostly up to 38.3 µM
Procedure, shortened: as §1

[4] = COV-362 Cancer Cell Toxicity qHTS against the NCATS CANVASS Library (AID 1347352); conditions: COV-362 viability, CellTiter-Glo luminescence, 72 h; series mostly up to 38.3 µM
Procedure, shortened: (§2)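 Using an ATP-based luminescent reagent after three days of treatment, toxicity is scored across an eleven-concentration range in wells holding 1000 cells each.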

[5] = A2780 Cisplatin Sensitive Ovarian Cancer Cell Toxicity qHTS against the NCATS CANVASS Library (AID 1347353); conditions: A2780 ovarian cancer viability, ATPLite luminescence, 72 h; at 46.1 µM (top of the series); further: nearly all actives have a fitted effect of over 60% in size
Procedure, shortened: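 Quantitative HTS format: eleven compound concentrations applied to pre-seeded cells, 72 h incubation at 37 °C, then ATP detection by luminescence.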

[6] = UWB1.289-WTBRCA1 Cancer Cell Toxicity qHTS against the NCATS CANVASS Library (AID 1347354); conditions: UWB1.289-WTBRCA1 viability, CellTiter-Glo luminescence, 72 h; series mostly up to 38.3 µM
From the text: Natural products and their derivatives continue to be wellsprings of nascent therapeutic potential. However, many laboratories have limited resources for biological evaluation, leaving their previously isolated or synthesized compounds largely or completely untested. To address this issue, the Canvass library of natural products was assembled (https://tripod.nih.gov/canvass), in collaboration with academic and industry researchers, for quantitative high-throughput screening (qHTS) across a diverse set of cell-based and biochemical assays. The pure (>85% purity by liquid chromatography/mass spectrometry [LC/MS]) Canvass library of 346 natural products were submitted by 45 academic laboratories and companies around the world. […] The library was formatted into 1536-well plates and evaluated in 50 qHTS (in an 11-pnt concentration series) bioassays with broad scope of disease-relevant mechanisms. The resulting data set from 50 different assays was then systematically analyzed to identify overall trends and specific natural products with interesting biological activities. […]
Cancer Cell Toxicity COV-362, OV-KATE, OV-SAHO, UWB1.289, UWB1.289-WTBRCA1, HEK-293, HPAF-II, Panc-1005, SW1088, and U-118MG-screen protocol. […] Luminescence signal was acquired via the ViewLux plate reader (PerkinElmer) using a clear filter, 2 second exposure and 2x binning settings.

[7] = HEK-293 Cancer Cell Toxicity qHTS against the NCATS CANVASS Library (AID 1347355); conditions: HEK-293 viability, CellTiter-Glo luminescence, 72 h; at 46.1 µM (top of the series); further: nearly all actives have a fitted effect of over 65% in size
Procedure, shortened: as §2

[8] = HPAF-II 24hr Apoptosis Induction qHTS against the NCATS CANVASS Library (AID 1347356); conditions: HPAF-II caspase-3/7 Caspase-Glo luminescence; series mostly up to 46.1 µM
Procedure, shortened: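 Using an 11-point qHTS format, HPAF-II cells in DMEM/10% FBS received compounds for 24 h; doxorubicin titration as control. Caspase-3/7 activity quantified by DEVD-luciferase luminescence.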

[9] = HEK293 18hr Apoptosis Induction qHTS against the NCATS CANVASS Library (AID 1347357); conditions: HEK293 caspase-3/7 Caspase-Glo luminescence; series mostly up to 46.1 µM
Procedure, shortened: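 HEK293 cells (500/well, DMEM + 10% FBS) treated with an 11-point series for 18 h at 37 degrees C. Caspase-3/7 activity read by Caspase-Glo luminescence after 15 min at room temperature.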

[10] = HPAF-II 12hr Apoptosis Induction qHTS against the NCATS CANVASS Library (AID 1347358); conditions: HPAF-II caspase-3/7 Caspase-Glo luminescence; series mostly up to 46.1 µM
Procedure, shortened: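 Twelve-hour compound exposure of HPAF-II cells in DMEM with 10% FBS, then luminescent Caspase-Glo 3/7 detection after 15 min at room temperature; doxorubicin control.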

Measured: outcome

COc1ccc2[nH]cc(CCNC(C)=O)c2c1
inactive: all assays above
